Assay results taken from PubChem BioAssay AID2315 (National Center for Advancing Translational Sciences (NCATS), 2010).
About 27,000 (9.3%) of roughly 290,000 compounds were called active. The list comes from a sample in which actives are over-represented; it also holds similar structures and randomly drawn compounds. Values without a mark were called inactive. Cut-off read from the data, not from the text of the source: active = inhibition mostly above about 28% (no sharp cut-off); inactive = mostly below about 43%.

Assay: A qHTS for Small Molecule Inhibitors of Shiga Toxin; note: 0% is about no effect
Conditions: Vero cells, Shiga toxin protein synthesis inhibition reporter; at 38.7 µM, stronger effect = higher value

SMILES	inhibition
Cc1ccc(-n2c(C)cc(/C=N\NC(=O)CC(=O)NC(C)C)c2C)cc1	21.4%
c1ccc(Cc2ccc(OCCn3ccnc3)cc2)cc1	1.57%
CC(=O)Nc1ccc(NC(=S)NC(=O)/C=C/c2ccccc2)cc1	5.78%
Cc1ccccc1N1CCN(C2CCCN(C(=O)c3ocnc3C)C2)CC1 (stereo not drawn)	-9.46%
CCOC(=O)C1=C(c2ccccc2)NC(=O)NC1c1cc(OCC)c(O)c([N+](=O)[O-])c1 (stereo not drawn)	-6.05%
CC(=O)N1CCN(c2ccccc2NC(=S)NC(=O)c2cc3ccccc3o2)CC1	-6.04%
CN1CCN(S(=O)(=O)c2cccc(C(=O)Nc3cccc(S(N)(=O)=O)c3)c2)CC1	13.4%
N#Cc1nc(Cc2ccccc2)oc1NCCc1ccccc1	64.7% (active)
Cc1nc(CNS(=O)(=O)c2cccnc2)cs1	-1.16%
O=C(OCCN=C1NS(=O)(=O)c2ccccc21)c1cccc([N+](=O)[O-])c1	-7.24%
CCN(CC)CCCNC(=O)c1cc(-c2cccc(Cl)c2)on1	-7.26%
O=C(COc1ccc2ccc(=O)oc2c1)NCC(O)c1ccccc1 (stereo not drawn)	-18.4%
Cc1ccccc1Nc1c(-c2ccccc2)nc2ncccn12	19.2%
O=C(Oc1cccc(C(=S)N2CCOCC2)c1)c1cccc(Cl)c1	-28.3%
COc1cc2ccccc2cc1C(=O)Nc1ccc(NC(=O)c2cccs2)cc1	15.8%
CCc1ccc(CNC(=O)CCc2nc(-c3cccs3)no2)cc1	-8.04%
COC(=O)c1ccccc1NC(=O)CSc1nc2c(c(=O)[nH]1)CCC2	-2.68%
Cn1c(C(=O)N2CCCC(C(=O)NCc3ccccc3)C2)cc2sccc21 (stereo not drawn)	18.4%
Cc1ccc(S(=O)(=O)Nc2nc(C)cc(N/N=C/c3ccc(O)cc3)n2)cc1	9.39%
NS(=O)(=O)c1ccc(NC(=O)COC(=O)c2c3c(nc4ccccc24)/C(=C\c2ccc4c(c2)OCO4)CCC3)cc1	3.72% (active)
Cc1ccc(C(=O)Nc2nc(N)n(-c3ccccc3)n2)cc1	38.4% (active)
COc1ccc(-c2nc3ccccc3c(=O)n2CCc2ccc(O)cc2)cc1	40.9%
COc1cc(/C=N/NC(=O)c2cc(C)n(-c3ccc(F)cc3)c2C)cc(OC)c1O	43.1% (active)
Cc1cccc(OCC(=O)NC2CC(C)(C)NC(C)(C)C2)c1	1.98%

SMILES	inhibition
COc1ccc2nc(Nc3nc(-c4ccncc4)cs3)sc2c1	53%
CC1(C(=O)NCCc2c[nH]c3ccccc23)C=CC2(CCCCC2)N1C(=O)c1ccccc1 (stereo not drawn)	14.3%
CC(=O)Nc1c2c(nn1-c1ccc(C)cc1C)CS(=O)C2 (stereo not drawn)	-1.19%
CC(C)[C@H](NC(=O)N1CC(=O)Nc2ccccc21)C(=O)N[C@@H](Cc1c[nH]c2ccccc12)C(=O)O	-8.09%
O=C(/C=C/c1ccc2c(c1)OCCO2)c1ccc(O)cc1	56.9% (active)
N#Cc1ccc(-c2ccc(F)cc2)nc1Sc1ccccc1	-10%
O=C(O)c1ccc(N=NN2CCOCC2)cc1	38.4% (active)
Cc1cc(/C=C2/C(=N)N3C(=NC2=O)SN=C3S(C)(=O)=O)c(C)n1-c1ccccc1	98% (active)
CN(C)C(=O)CCC(=O)N1CCCCC1C(=O)Nc1ccc(Oc2ccccc2F)cc1 (stereo not drawn)	-6.54%
O=c1[nH]c(=O)n(Cc2ccco2)c2c1C(C(F)(F)F)(C(F)(F)F)N=C(c1ccco1)N2	58.8% (active)
Cc1ccc(N2C(=O)CC(NCc3ccc4c(c3)OCO4)C2=O)cc1Cl (stereo not drawn)	110% (active)
CCCNC(=O)CCn1nc(-c2ccccc2)c2ccccc2c1=O	-10.6%
Cc1ccc(-n2nc3c(c2NC(=O)c2ccc4c(c2)OCO4)CSC3)c(C)c1	1.3%
COc1ccc(/C=C2\CCc3ccccc3C2=O)c(OC)c1OC	77.4% (active)
O=C(Nc1ccc2c(c1)OCO2)c1ccc(N2C(=O)c3ccccc3C2=O)cc1	17.3%
CN(CC(=O)Nc1ccccc1F)CC(=O)Nc1ccccc1Br	13%
CCOc1ccc(C(CC(=O)O)NC(=O)Cc2ccccc2)cc1OC (stereo not drawn)	-3.82%
CCC(=O)Nc1cccc(NC(=O)CSc2nnnn2C2CCCC2)c1	-2.63%
O=C(CCCN1CCc2[nH]c3ccc(F)cc3c2C1)c1ccc(F)cc1	-5.56%
COCc1c(C(=O)N/N=C(\C)c2ccncc2)nnn1-c1nonc1N	-3.05%
CCOC(=O)[C@@H]1[C@H]2COc3cc(OC)ccc3[C@@H]2N2C(=O)N(c3cccc(C)c3)C(=O)[C@@]12C	-1.2%
Cc1ccc2c(c1)N(CC(=O)N1CCC(C)CC1)C(=O)c1cccnc1O2	9.85%
CCN1CCN(C(=O)Cn2nc(C)n3c(cc4c(OC)cccc43)c2=O)CC1	-14.6%
COc1ccc(S(=O)(=O)N2CCCC(C(=O)NCCCn3ccnc3)C2)cc1OC (stereo not drawn)	-5.4%
